TDP1 cell noCPT: qHTS for Inhibitors of human tyrosyl-DNA phosphodiesterase 1 (TDP1): qHTS in cells in absence of CPT; AID 686978, 2013; DT40 Tdp1-/- hTDP1 cells, no CPT, ATP luminescence, 48 h; hit rate 15% among 420,000; Potency, µM (top dose mostly 46.2 µM), actives largely listed as inhibitors; also: nearly all actives have a fitted effect of over 55% in size
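No-CPT arm: Tdp1-/-;hTDP1 DT40 cells (400/well) plus compounds, incubated ≥48 hr at 37 °C. Readout CellTiter-Glo luminescence.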
VDR inh: blocks the human vitamin D receptor; P11473; VDR-SRC2-3 peptide fluorescence polarization, 2 h; Potency, µM, hits mostly inhibitors; hit rate 0.93% among 400,000
Target sequence (P11473 whole entry, looked up): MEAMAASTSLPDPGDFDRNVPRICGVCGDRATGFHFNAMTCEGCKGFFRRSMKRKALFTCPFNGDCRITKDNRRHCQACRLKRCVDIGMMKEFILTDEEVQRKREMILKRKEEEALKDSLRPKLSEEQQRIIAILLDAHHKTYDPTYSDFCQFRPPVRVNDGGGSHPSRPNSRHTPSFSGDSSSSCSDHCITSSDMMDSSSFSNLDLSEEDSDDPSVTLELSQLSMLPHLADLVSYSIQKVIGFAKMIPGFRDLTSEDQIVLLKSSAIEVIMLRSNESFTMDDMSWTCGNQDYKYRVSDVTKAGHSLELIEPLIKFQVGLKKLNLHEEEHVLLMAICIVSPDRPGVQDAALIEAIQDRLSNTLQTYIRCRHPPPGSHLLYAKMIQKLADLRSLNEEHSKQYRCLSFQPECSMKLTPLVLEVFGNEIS
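VDR–SRC2-3 interaction, FP format. Cmpds 23 nl via pintool, brief spin, 2 h ambient incubation.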
DT40 TDP1 CPT: DT40-hTDP1 cell growth loss with CPT. AID 686979. Potency, µM (titrated, usually from 46.2 µM), actives largely listed as inhibitors. hit rate 12% among 420,000. chicken DT40 Tdp1-/-;hTDP1 cells + 20 nM CPT, ATP luminescence, 48 h; also: nearly all actives have a fitted effect of over 55% in size
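Cell growth measured by CellTiter-Glo luminescence after a minimum 48 h, 37 C compound exposure with 20 nM CPT in Tdp1-knockout DT40 cells stably expressing hTDP1, seeded 400/well; qHTS titration format.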
GCN5L2 inh: GCN5L2 (KAT2A) acetyltransferase inhibition; Q92830; GCN5L2 HAT assay, ThioGlo1 CoA-SH fluorescence; Potency, µM (titrated, usually from 58.9 µM), usual class: inhibitors; hit rate 0.21% among 390,000; AID 504327
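Fluorescence readout, Ex340nm/Em540nm: ThioGlo1 (50uM final) reacts with free CoA thiol released as 20nM GCN5L2 acetylates H3(1-25) peptide (75uM) using acetyl-CoA (70uM). Compound and enzyme sat 15 min beforehand; 20 min room-temperature reaction.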
PLK1 PBD block: PLK1 (human) polo-box domain binding inhibition | Potency, µM, actives largely listed as inhibitors | Plk1 PBD binding of FITC phosphopeptide, fluorescence polarization | AID 720504 | hit rate 2.8% among 360,000 | P53350; also: series mostly up to about 57 µM; nearly all actives have a fitted effect of over 65% in size
TDP1 block: TDP1 (human) enzyme inhibition; recombinant TDP1, AlphaScreen DNA substrate cleavage; hit rate 0.28% among 350,000; Potency, µM (doses to about 130 µM), most hits filed as inhibitors; AID 485290; also: nearly all actives have a fitted effect of over 40% in size
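Here, a 5' biotin and 3' phosphotyrosine-FITC DNA oligonucleotide reports Tdp1 activity: intact substrate bridges AlphaScreen beads, while cleavage leaves a 3' phosphate and drops signal. All incubations at room temperature.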
Hits are given with their value; n = inactive; u = inconclusive; x = no result shown; [ ] = another dose, or the depositor's remark. Compounds with a hit are over-represented: about 18% of the library has one in this group of screens. Calls follow the shape of the dose curve; as a rule, active = well fitted curve in the direction sought with a large enough effect; inconclusive = small, poorly fitted or top-dose-only effect, or another doubt; inactive = no such curve, though single readings can be large; an effect the other way counts as inactive or inconclusive.

SMILES | TDP1 cell noCPT | VDR inh | DT40 TDP1 CPT | GCN5L2 inh | PLK1 PBD block | TDP1 block
COc1ccc(-c2[nH]c(-c3ccc(OC)c(OC)c3)nc2SCC(=O)Nc2ccccc2)cc1 | u | n | 16µM | n | x | n
O=S(=O)(NCc1ccc(Cl)cc1)c1ccc2[nH]c3c(c2c1)CCCC3 | 5.8µM | n | u | n | x | n
CCOc1ccc(CCNC(=O)CCc2cn(Cc3ccc(C)cc3)c3ccccc23)cc1 | 12µM | n | u | n | x | n
O=C(Nc1cccc(C(F)(F)F)c1)Nc1ccon1 | u | n | n | n | n | n
COc1ccc(CCN2CCCn3c2nc2c3c(=O)[nH]c(=O)n2C)cc1OC | 7.3µM | n | 26µM | n | n | x
COc1cc(OC)cc(C(=O)Nc2cc3c(cc2N2CCCCC2)n(C)c(=O)n3C)c1 | n | n | u | n | x | n
Cc1ccc(-n2c(-c3ccccc3)c[n+]3c2CCC3)cc1 | 0.65µM | n | 1µM | n | n | n
O=C(NNCS(=O)(=O)O)c1ccncc1 | n | n | n | n | x | x
Cc1cc(N2CCOCC2)nc2ccc(NC(=S)NCCC(C)C)cc12 | 21µM | n | 18µM | n | n | x
CC(Cl)C(=O)NNC(=O)CNS(=O)(=O)c1ccccc1 (stereo not given) | n | n | u | n | 26.7µM | n
COc1cccc(C2CC(c3ccc(Cl)cc3Cl)Nc3nc(N)nn32)c1 (stereo not given) | 23µM | n | u | n | u | n
c1nc2nc(Nc3ccc(N4CCOCC4)cc3)nc(NC3CCCCC3)c2[nH]1 | x | n | x | n | x | n
Cc1ccc(C(=O)NC(C)c2ccc3c(c2)OCO3)s1 (stereo not given) | 16µM | u | 13µM | n | 12µM | n
CCOc1ccc2nc(SCC(=O)N(CCOC)c3c(N)n(Cc4ccccc4)c(=O)[nH]c3=O)[nH]c2c1 | n | n | n | n | n | x
N#Cc1cc2c(=O)n3ccccc3nc2n(-c2ccccc2Cl)c1=O | u | n | 7.3µM | n | n | n
O=C(O)CCN1C(=O)/C(=C\c2cccc(OCC(=O)Nc3ccc(Cl)cc3)c2)SC1=S | u | 14µM | u | n | 27µM | x
CCOc1ccc(CCNC(=O)CN2C(=O)COc3ccc(S(=O)(=O)N4CCC(C)CC4)cc32)cc1 | x | n | x | n | x | n
O=C(COC(=O)C1CCCCC1)Nc1ccc(S(=O)(=O)N2CCOCC2)cc1 | n | n | n | n | n | n
COc1cc(Cl)c(C)cc1NC(=O)Cn1cc(S(=O)(=O)N2CCC(C)CC2)c2ccccc2c1=O | n | n | n | n | x | n
CC[C@@H]1[C@H]2CCCC(=O)N3CC[C@@H](C[C@@H]1OC(=O)Nc1ccccc1)[C@@H]23 | 11.2µM | n | 11.2µM | n | n | x
CCCc1ccc(C2=Nn3c(nnc3C(C)C)SC2)cc1 | u | 79.4µM | u | n | 10.6µM | n
CCOC(=O)c1c(C)[nH]c(C2=NNC(=NC3CC3)SC2)c1C | u | 8.9µM | u | n | 30µM | n
COc1ccc(-n2c(C)cc(C(=O)COC(=O)Cn3cnc4ccccc43)c2C)cc1 | 18µM | n | 16µM | n | n | n
CCOc1ccc(NC(=O)CSc2cn(CC(=O)N3CCOCC3)c3ccccc23)cc1 | n | n | u | n | x | n
CCN(CC)CCN(Cc1cc2cc(C)ccc2[nH]c1=O)C(=O)Nc1ccccc1OC | u | n | u | n | n | n
SMILES | TDP1 cell noCPT | VDR inh | DT40 TDP1 CPT | GCN5L2 inh | PLK1 PBD block | TDP1 block
Cc1[nH]n(-c2ccccc2)c(=O)c1/C=N/NC(=O)c1cccc(F)c1 | 4.11µM | n | 5.17µM | n | n | x
COc1ccccc1-c1cnc(C(O)c2cccc(C)c2C)[nH]1 (stereo not given) | 16µM | x | 15µM | x | n | x
Cc1ccc(SCc2cc(=O)[nH]c(/N=C(\N)Nc3ccccc3Sc3ccccc3)n2)cc1 | 29.1µM | n | u | n | n | n
CCCCOc1cccc(C(=O)N(Cc2ccccc2)C2CCS(=O)(=O)C2)c1 (stereo not given) | 15µM | n | 13µM | n | n | n
CCn1c(=O)c2cc(C(=O)NCCc3cccc(C)c3)sc2c2ccccc21 | n | n | n | n | x | n
O=C(NC1CCCCCC1)c1ccc(-n2cnnc2)cc1 | n | n | n | u | n | n
N[C@@H](CCC(=O)N[C@@H](CSN=O)C(=O)NCC(=O)O)C(=O)O | n | n | n | n | u | x
Cc1[nH]n(-c2ccccc2)c(=O)c1C=Nc1ccc(S(=O)(=O)Nc2nccs2)cc1 | n | n | u | n | 24µM | n
O=C(CNc1cccc(S(=O)(=O)N2CCCC2)c1)Nc1cccc(Br)c1 | 21µM | n | u | n | n | n[0.505 µM]
CCOC(=O)c1ccc2nc(C(F)(F)F)[nH]c(=O)c2c1 | 7.31µM | n | 16.4µM | n | 26.7µM | n
Cc1cccc(C)c1Nc1c(-c2ccc(N3CCOCC3)cc2)nc2ncccn12 | 21µM | n | 21µM | n | n | n[12.3 µM]
CN(C)c1ncnc2c1ccn2C1OC(CO)C(O)C1O (stereo not given) | 8.2µM | n | 3.3µM | x | n | x
NC(=O)CC(NC(=O)Cc1cccc2ccccc12)c1ccc(N2CCN(c3ccc(F)cc3)CC2)c([N+](=O)[O-])c1 (stereo not given) | u | n | u | n | n | n
COc1cccc(N2CCN(C(=O)CCn3nc(C)c(S(=O)(=O)N4CCCC4)c3C)CC2)c1 | 15µM | n | u | n | x | x
O=C(Cn1cnc2ccccc21)N1CCN(S(=O)(=O)c2ccccc2)CC1 | u | n | n | n | n | n
CCOC(=O)C1=C(N)Oc2ccc(Br)cc2C1C(C#N)C(=O)OCC (stereo not given) | n | 5.6µM | n | n | x | n
Cc1cccc2cc(CN(Cc3cccnc3)C(=O)c3ccccc3F)c(Cl)nc12 | u | n | u | n | n | n
CCOC(=O)c1c(C)c(C)n(Cc2ccc(OC)c(OC)c2)c1C | 18.4µM | u | 20.6µM | n | n | n
COc1ccc(-c2noc(CSc3nnc(Cc4ccccc4)n3-c3cccc(C)c3)n2)cc1 | u | n | u | n | x | n
O=C(Nc1cccc2cccnc12)c1ccc2sc([C@@H]3O[C@H](CO)[C@H](O)[C@H](O)[C@H]3O)nc2c1 | u | x | u | x | n | x
O=C(Nc1ccc2c(c1)OCCO2)C(CCc1ccccc1)N1CCC(Cc2ccccc2)CC1 (stereo not given) | 16µM | x | u | x | n | x
CC1CC2=C(NC(=S)NC2c2cccc(F)c2)/C(=C/c2cccc(F)c2)C1 (stereo not given) | 16µM | n | u | n | n | n
CN(N=Nc1nc[nH]c1C(=O)NN)C1CCCCC1 | n | n | n | x | n | x
CC(=O)N1CCc2cc(S(=O)(=O)CCC(=O)N(C)c3cc(C)ccc3C)ccc21 | n | n | n | n | u | n
